# Assay results: PubChem BioAssay (NCI)
# Compounds without any hit were thinned out: in the full panel of roughly 83,000, 20% have a hit.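 Compound tested at a single concentration for 48 hours in 96-well plates; a percent growth value below 10 was scored as active.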 Values without a mark were called inactive. The source made the active and inactive calls.
# Assays:
# Experiment in all cases: NCI-60 one-dose screen, 48 h (100 = growth as untreated, 0 = no growth, -100 = all killed)
# Conditions in all cases: 10 µM unless noted
# [1] = system: SK-MEL-2 melanoma
# [2] = system: EKVX NSCLC
# [3] = system: SN12C renal
# [4] = system: UO-31 renal
# [5] = system: TK-10 renal
# [6] = system: ACHN renal
# [7] = system: CAKI-1 renal
# [8] = system: A498 renal
# [9] = system: CCRF-CEM leukemia
# [10] = system: MOLT-4 leukemia
# [11] = system: SR leukemia
# [12] = system: RPMI-8226 leukemia
# [13] = system: OVCAR-8 ovarian
# [14] = system: OVCAR-5 ovarian
# [15] = system: OVCAR-4 ovarian
# [16] = system: SK-OV-3 ovarian
# [17] = system: IGROV1 ovarian
# [18] = system: OVCAR-3 ovarian
# [19] = system: HS 578T breast
# [20] = system: NCI/ADR-RES ovarian
SMILES,growth [1],growth [2],growth [3],growth [4],growth [5],growth [6],growth [7],growth [8],growth [9],growth [10],growth [11],growth [12],growth [13],growth [14],growth [15],growth [16],growth [17],growth [18],growth [19],growth [20]
Cc1cc(Cl)ccc1Nc1nc(C(F)(F)F)ccc1C(=O)N/N=C/c1ccc([N+](=O)[O-])cc1,-33.5% (active),-8.42% (active),4.6% (active),-27.1% (active),-8.71% (active),-22.9% (active),2.14% (active),88.9%,-12.9% (active),-5.84% (active),-1.84% (active),-72.6% (active),9.08% (active),-18.6% (active),-11.6% (active),-14.9% (active),-35.1% (active),-18.1% (active),97.3%,-32.8% (active)
COc1cc(/C=C/C(=O)c2cccc(Nc3nc(Nc4ccccc4)nc(Nc4ccccc4)n3)c2)cc(OC)c1OC,53.6%,66.1%,84.2%,35.3%,66.3%,68.3%,75.5%,68.8%,6.56% (active),9.67% (active),22.4%,-63.1% (active),27.2%,78.8%,67.4%,90.3%,37.3%,44.9%,50.3%,40.6%
O=C1c2cccc3cccc(c23)C(=O)N1N1C(=O)c2cccc3c(N4CCOCC4)ccc(c23)C1=O,107%,94.1%,88.8%,68.7%,141%,95%,87.4%,64.3%,122%,108%,92.4%,106%,96.2%,97.1%,108%,90%,95.6%,106%,90.3%,92%
O=C(NCCCCNC(=O)OCc1ccc2c(Cl)cc(Cl)c(O)c2n1)OCc1ccc2c(Cl)cc(Cl)c(O)c2n1,29.6%,91.3%,28.1%,37.2%,61.3%,26.2%,13.1%,-1.85% (active),18.3%,22.6%,17%,25%,11.2%,38.6%,38.9%,30.5%,11.1%,-40.3% (active),21.9%,3.44% (active)
O=C(Nc1ccc(-c2nc(N3CCOCC3)c3cccn3n2)cc1)Nc1cccnc1,-4.42% (active),-13.5% (active),6.41% (active),-9.74% (active),-17.4% (active),-5.66% (active),8.83% (active),-35% (active),12.6%,5.84% (active),11%,-12% (active),1.49% (active),10.1%,-10.7% (active),-24.2% (active),-19.2% (active),4.15% (active),-32.3% (active),0.693% (active)
N#Cc1c(-c2ccccc2)cc(-c2ccccc2)n(CCCCCC(=O)Nc2ccccc2N)c1=O,89.7%,50.8%,59%,34.4%,72.8%,73.7%,29.7%,96.7%,6.3% (active),9.12% (active),18.5%,-19.2% (active),58.8%,66.4%,65.9%,90.4%,45.9%,59.2%,76.2%,49%
NC(=O)c1c(NC(=O)c2ccccc2)sc2c1CCC(=O)C2,12.7%,19.2%,12.2%,0.418% (active),54.9%,7.58% (active),-8.25% (active),92.3%,5.12% (active),5.67% (active),7.6% (active),-10.3% (active),17.2%,20.3%,-5.57% (active),50.9%,27.1%,7.93% (active),24.5%,7.2% (active)
N#C/C(=C\c1ccc(Br)cc1)n1nnc2ccc(F)cc21,13.8%,49.9%,-51.2% (active),-36.4% (active),-3.76% (active),-37.9% (active),-4.59% (active),-15.6% (active),-10.2% (active),-20% (active),-11.9% (active),-35.4% (active),7.38% (active),3.03% (active),24.9%,51.6%,-31.2% (active),-45.3% (active),3.56% (active),1.62% (active)
